Laboratory results: PubChem BioAssay AID434961 (Broad Institute, 2010)
Out of some 7,700 compounds screened, about 15 (0.2%) were called active. About 6% were inconclusive and are not listed. Shown is part of a subset that was picked to be rich in actives. Unmarked numbers belong to inactive results.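 The calls were made as follows: active = more than half of replicate wells with inhibition above about 18% (limit read from the data, passing the limit was not always enough); inconclusive = exactly half of replicate wells above that limit; inactive = fewer than half of replicates above it.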

target: Regulator of chromosome condensation (Homo sapiens) + GTP-binding nuclear protein Ran (Homo sapiens) + Importin subunit beta-1 (Homo sapiens) (UniProt P18754+P62826+Q14974); test: inhibitors of Ran–importin-beta complex formation, primary screen, biochemical, CFP-Ran/YFP-importin-beta FRET, RCC1, cell-free (AID 434961); conditions: active compounds read high, concentration not given here;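 also: 0% = DMSO wells and 100% inhibition = RanGDP control wells on each plate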

Structure (SMILES)	inhibition
C[C@H](CO)N1C[C@H](C)[C@H](CN(C)S(=O)(=O)c2cn(C)cn2)Oc2ccc(N(C)C)cc2CC1=O	-2.21%
C[C@H](CO)N1C[C@H](C)[C@@H](CN(C)Cc2ccc(Cl)c(Cl)c2)Oc2c(NS(=O)(=O)c3cccs3)cccc2C1=O	3.33%
C[C@@H]1CCCCO[C@H](CN(C)C(=O)C2CCCCC2)[C@H](C)CN([C@H](C)CO)C(=O)c2cc(NC(=O)Nc3ccccc3)ccc2O1	1.96%
Cc1noc(C)c1NC(=O)Nc1ccc2c(c1)CC(=O)N([C@@H](C)CO)C[C@H](C)[C@@H](CN(C)S(=O)(=O)c1cccs1)O2	0.0231%
COc1ccc(S(=O)(=O)N(C)C[C@H]2Oc3c(NC(=O)C4CC4)cccc3C(=O)N([C@@H](C)CO)C[C@@H]2C)cc1	-1.54%
C[C@@H]1CN([C@H](C)CO)C(=O)Cc2cc(N(C)C)ccc2O[C@H]1CN(C)Cc1ccc(C(F)(F)F)cc1	-0.721%
C[C@H]1CN([C@@H](C)CO)C(=O)c2cccc(NC(=O)c3ccc(-c4nccs4)cc3)c2O[C@H]1CN(C)CC1CC1	1.58%
CNC[C@H]1Oc2ccc(NS(=O)(=O)c3cccs3)cc2CC(=O)N([C@H](C)CO)C[C@H]1C	-0.195%
COc1ccc(CN(C)C[C@H]2Oc3ccc(NC(=O)Cc4cn(C)c5ccccc45)cc3C(=O)N([C@H](C)CO)C[C@H]2C)cc1	-2.11%
C[C@H]1CN([C@@H](C)CO)C(=O)c2cccc(NS(=O)(=O)c3cccs3)c2O[C@H]1CN(C)Cc1ccc(C(=O)O)cc1	-1.12%
CNC[C@@H]1OCCCC[C@@H](C)Oc2ccc(N)cc2C(=O)N([C@H](C)CO)C[C@H]1C	0.828%
C[C@@H]1CCCCO[C@@H](CN(C)S(=O)(=O)c2ccc(F)cc2)[C@@H](C)CN([C@@H](C)CO)C(=O)c2cc(NC(=O)C3CCCCC3)ccc2O1	2.57%
C[C@H](CO)N1C[C@H](C)[C@H](CN(C)CC2CC2)Oc2c(NC(=O)c3ccc(-c4nccs4)cc3)cccc2C1=O	-0.371%
C[C@H]1CN([C@@H](C)CO)C(=O)c2cccc(NC(=O)c3ccc(-c4nccs4)cc3)c2O[C@@H]1CN(C)C(=O)Nc1ccccc1	0.856%
C[C@H](CO)N1C[C@H](C)[C@H](CN(C)C(=O)Nc2cccc3ccccc23)OCCCC[C@H](C)Oc2ccc(NC(=O)c3ccncc3)cc2C1=O	0.239%
COc1ccc(CN(C)C[C@@H]2Oc3ccc(NC(=O)Nc4ccc(C(F)(F)F)cc4)cc3CC(=O)N([C@H](C)CO)C[C@@H]2C)cc1	1.78%
COc1ccc(S(=O)(=O)Nc2ccc3c(c2)CC(=O)N([C@H](C)CO)C[C@H](C)[C@H](CN(C)S(=O)(=O)c2cn(C)cn2)O3)cc1	5.44%
Cc1noc(C)c1NC(=O)N(C)C[C@H]1Oc2ccc(NC(=O)Cc3ccccc3)cc2C(=O)N([C@H](C)CO)C[C@H]1C	4.11%
CC(C)NC(=O)N(C)C[C@H]1Oc2ccc(NC(=O)CCC(F)(F)F)cc2C(=O)N([C@H](C)CO)C[C@@H]1C	-4.13%
C[C@@H]1CN([C@@H](C)CO)C(=O)Cc2cc(NC(=O)c3ccncc3)ccc2O[C@@H]1CN(C)C(=O)Nc1cccc2ccccc12	2.94%
Cc1noc(C)c1S(=O)(=O)Nc1cccc2c1O[C@H](CN(C)Cc1ccc3c(c1)OCO3)[C@H](C)CN([C@H](C)CO)C2=O	-8.22%
C[C@H](CO)N1C[C@H](C)[C@H](CN(C)C(=O)Nc2ccccc2)Oc2ccc(NC(=O)Cc3cn(C)c4ccccc34)cc2CC1=O	2.8%

Structure (SMILES)	inhibition
C[C@H](CO)N1C[C@H](C)[C@H](CN(C)C)Oc2c(NC(=O)Nc3ccc(C(F)(F)F)cc3)cccc2C1=O	-2.27%
C[C@@H]1CN([C@@H](C)CO)C(=O)c2cccc(NC(=O)Nc3ccc(C(F)(F)F)cc3)c2O[C@H]1CN(C)C(=O)Nc1ccc(F)cc1	1.42%
C[C@@H]1CCCCO[C@H](CN(C)Cc2ccncc2)[C@H](C)CN([C@H](C)CO)C(=O)c2cc(NC(=O)c3ccncc3)ccc2O1	-0.929%
CNC[C@@H]1Oc2c(N)cccc2C(=O)N([C@H](C)CO)C[C@@H]1C	-1.12%
C[C@H](CO)N1C[C@H](C)[C@H](CN(C)C(=O)c2ccccc2)OCc2cnnn2CCCC1=O	3.45%
Cc1noc(C)c1NC(=O)N(C)C[C@@H]1Oc2ccc(NS(=O)(=O)c3cccs3)cc2C(=O)N([C@H](C)CO)C[C@@H]1C	-1.63%
Cc1noc(C)c1NC(=O)Nc1ccc2c(c1)C(=O)N([C@H](C)CO)C[C@H](C)[C@@H](CN(C)C(=O)Nc1c(C)noc1C)OCCCC[C@@H](C)O2	0.0737%
C[C@H]1CN([C@@H](C)CO)C(=O)c2cccc(NS(C)(=O)=O)c2O[C@H]1CN(C)Cc1ccncc1	7.75%
C[C@@H]1CN([C@@H](C)CO)C(=O)Cc2cc(NC(=O)Nc3ccc4c(c3)OCO4)ccc2O[C@@H]1CN(C)CC1CC1	2.45%
C[C@@H]1CN([C@@H](C)CO)C(=O)c2cc(NC(=O)Nc3ccc4c(c3)OCO4)ccc2O[C@@H]1CN(C)Cc1ccc(C(=O)O)cc1	-3.71%
C[C@@H]1CN([C@@H](C)CO)C(=O)c2cc(NS(=O)(=O)c3ccccc3)ccc2O[C@@H](C)CCCCO[C@H]1CN(C)Cc1ccncc1	-2.17%
C[C@H](CO)N1C[C@H](C)[C@H](CN(C)C)Oc2ccc(NS(C)(=O)=O)cc2C1=O	4.53%
COc1ccc(S(=O)(=O)Nc2cccc3c2O[C@H](CN(C)Cc2ccc4c(c2)OCO4)[C@@H](C)CN([C@@H](C)CO)C3=O)cc1	1.75%
Cc1cc(C(=O)Nc2cccc3c2O[C@@H](CN(C)CC2CC2)[C@@H](C)CN([C@@H](C)CO)C3=O)n(C)n1	-1.14%
C[C@H](CO)N1C[C@H](C)[C@H](CN(C)S(=O)(=O)c2cn(C)cn2)OCCCC[C@H](C)Oc2ccc(NC(=O)CCCN(C)C)cc2C1=O	1.98%
Cc1noc(C)c1NC(=O)Nc1ccc2c(c1)C(=O)N([C@H](C)CO)C[C@H](C)[C@H](CN(C)C(=O)Nc1c(C)noc1C)OCCCC[C@H](C)O2	-1.94%
C[C@@H]1CN([C@@H](C)CO)C(=O)c2cccc(NS(C)(=O)=O)c2O[C@H]1CN(C)S(=O)(=O)c1cn(C)cn1	0.88%
C[C@@H]1CCCCO[C@@H](CN(C)Cc2ccncc2)[C@H](C)CN([C@@H](C)CO)C(=O)c2cc(NS(C)(=O)=O)ccc2O1	-2.5%
C[C@@H]1CCCCO[C@@H](CN(C)S(=O)(=O)c2cccs2)[C@H](C)CN([C@H](C)CO)C(=O)c2cc(NS(C)(=O)=O)ccc2O1	-1.23%
COc1ccccc1CN(C)C[C@H]1OCc2cn(nn2)CCCC(=O)N([C@H](C)CO)C[C@H]1C	3.38%
COc1ccc(S(=O)(=O)N(C)C[C@@H]2Oc3c(NC(=O)c4ccncc4)cccc3C(=O)N([C@@H](C)CO)C[C@H]2C)cc1	-7.21%
C[C@H]1CN([C@@H](C)CO)C(=O)Cc2cc(NS(=O)(=O)c3ccccc3)ccc2O[C@@H]1CN(C)Cc1ccc2c(c1)OCO2	0.885%

Structure (SMILES)	inhibition
C[C@@H]1CN([C@@H](C)CO)C(=O)Cc2cc(NC(=O)Nc3ccc4c(c3)OCO4)ccc2O[C@H]1CN(C)C(=O)NC1CCCCC1	-2.22%
C[C@@H]1CN([C@@H](C)CO)C(=O)Cc2cc(NS(=O)(=O)c3cn(C)cn3)ccc2O[C@H]1CN(C)S(=O)(=O)c1ccc(Cl)cc1	-7.4%
C[C@H]1CN([C@@H](C)CO)C(=O)Cc2cc(NC(=O)C3CC3)ccc2O[C@H]1CN(C)Cc1ccc(Cl)c(Cl)c1	7.64%
Cc1noc(C)c1S(=O)(=O)Nc1cccc2c1O[C@H](CN(C)C)[C@H](C)CN([C@H](C)CO)C2=O	5.73%
C[C@@H]1CN([C@@H](C)CO)C(=O)c2cc(NC(=O)C3CC3)ccc2O[C@@H]1CN(C)C(=O)Nc1ccccc1	-1.01%
Cc1noc(C)c1NC(=O)N(C)C[C@H]1Oc2ccc(N(C)C)cc2CC(=O)N([C@@H](C)CO)C[C@H]1C	-0.258%
C[C@@H]1CN([C@H](C)CO)C(=O)c2cccc(NS(=O)(=O)c3cn(C)cn3)c2O[C@H]1CN(C)C	-0.231%
C[C@@H]1CN([C@@H](C)CO)C(=O)Cc2cc(NC(=O)c3ccncc3)ccc2O[C@H]1CN(C)C(=O)Nc1ccccc1	3.73%
C[C@@H]1CN([C@@H](C)CO)C(=O)c2cc(NC(=O)CCCN(C)C)ccc2O[C@@H](C)CCCCO[C@H]1CN(C)Cc1ccc2c(c1)OCO2	7.22%
C[C@@H]1CN([C@H](C)CO)C(=O)c2cccc(NC(=O)c3ccc(-c4nccs4)cc3)c2O[C@@H]1CN(C)CC1CC1	29.6% (active)
C[C@H](CO)N1C[C@H](C)[C@H](CN(C)C(=O)OCc2ccccc2)OCc2cn(nn2)CCCC1=O	1.83%
COc1ccc(CN(C)C[C@H]2Oc3c(NC(=O)Nc4c(C)noc4C)cccc3C(=O)N([C@H](C)CO)C[C@@H]2C)cc1	0.675%
C[C@H](CO)N1C[C@H](C)[C@H](CN(C)Cc2ccc(Cl)c(Cl)c2)Oc2c(NS(=O)(=O)c3cn(C)cn3)cccc2C1=O	-0.00607%
C[C@@H]1CCCCO[C@@H](CN(C)Cc2ccccc2)[C@@H](C)CN([C@H](C)CO)C(=O)c2cc(N(C)C)ccc2O1	-4.07%
C[C@@H]1CN([C@@H](C)CO)C(=O)c2cc(NC(=O)c3ccncc3)ccc2O[C@H]1CN(C)C(=O)Nc1ccccc1	4.49%
C[C@@H]1CN([C@H](C)CO)C(=O)c2cc(NC(=O)c3ccncc3)ccc2O[C@@H]1CN(C)C	0.131%
Cc1noc(C)c1NC(=O)Nc1ccc2c(c1)CC(=O)N([C@H](C)CO)C[C@@H](C)[C@@H](CN(C)C(=O)NC(C)C)O2	0.926%
C[C@@H]1CCCCO[C@@H](CN(C)C(=O)CCC(F)(F)F)[C@@H](C)CN([C@@H](C)CO)C(=O)c2cc(NS(=O)(=O)c3cccs3)ccc2O1	5.99%
C[C@H](CO)N1C[C@H](C)[C@H](CN(C)Cc2ccc3c(c2)OCO3)Oc2ccc(NC(=O)Nc3ccc(F)cc3)cc2CC1=O	1.05%
C[C@H]1CN([C@@H](C)CO)C(=O)c2cc(NC(=O)CCC(F)(F)F)ccc2O[C@H]1CN(C)C(=O)Nc1ccccc1	1.36%
CNC[C@H]1OCCCC[C@H](C)Oc2ccc(NS(=O)(=O)c3cccs3)cc2C(=O)N([C@@H](C)CO)C[C@@H]1C	1.28%
